Pf apPOL inh = Pf-apPOL DNA polymerase inhibition; AID 1794808; Recombinant Pf-apPOL, molecular beacon fluorescence, 1.5 h; inhibition, % at 10 µM; 0.25% of 210,000 active
mHTT-CaM PPI inh = disrupts binding of mutant huntingtin to calmodulin. AlphaScreen His-mHTT/GST-CaM binding, luminescence. inhibition, % at 15 µM. 3.6% of 190,000 active. AID 1671202
Target sequence (P42858 whole entry, looked up, change not shown): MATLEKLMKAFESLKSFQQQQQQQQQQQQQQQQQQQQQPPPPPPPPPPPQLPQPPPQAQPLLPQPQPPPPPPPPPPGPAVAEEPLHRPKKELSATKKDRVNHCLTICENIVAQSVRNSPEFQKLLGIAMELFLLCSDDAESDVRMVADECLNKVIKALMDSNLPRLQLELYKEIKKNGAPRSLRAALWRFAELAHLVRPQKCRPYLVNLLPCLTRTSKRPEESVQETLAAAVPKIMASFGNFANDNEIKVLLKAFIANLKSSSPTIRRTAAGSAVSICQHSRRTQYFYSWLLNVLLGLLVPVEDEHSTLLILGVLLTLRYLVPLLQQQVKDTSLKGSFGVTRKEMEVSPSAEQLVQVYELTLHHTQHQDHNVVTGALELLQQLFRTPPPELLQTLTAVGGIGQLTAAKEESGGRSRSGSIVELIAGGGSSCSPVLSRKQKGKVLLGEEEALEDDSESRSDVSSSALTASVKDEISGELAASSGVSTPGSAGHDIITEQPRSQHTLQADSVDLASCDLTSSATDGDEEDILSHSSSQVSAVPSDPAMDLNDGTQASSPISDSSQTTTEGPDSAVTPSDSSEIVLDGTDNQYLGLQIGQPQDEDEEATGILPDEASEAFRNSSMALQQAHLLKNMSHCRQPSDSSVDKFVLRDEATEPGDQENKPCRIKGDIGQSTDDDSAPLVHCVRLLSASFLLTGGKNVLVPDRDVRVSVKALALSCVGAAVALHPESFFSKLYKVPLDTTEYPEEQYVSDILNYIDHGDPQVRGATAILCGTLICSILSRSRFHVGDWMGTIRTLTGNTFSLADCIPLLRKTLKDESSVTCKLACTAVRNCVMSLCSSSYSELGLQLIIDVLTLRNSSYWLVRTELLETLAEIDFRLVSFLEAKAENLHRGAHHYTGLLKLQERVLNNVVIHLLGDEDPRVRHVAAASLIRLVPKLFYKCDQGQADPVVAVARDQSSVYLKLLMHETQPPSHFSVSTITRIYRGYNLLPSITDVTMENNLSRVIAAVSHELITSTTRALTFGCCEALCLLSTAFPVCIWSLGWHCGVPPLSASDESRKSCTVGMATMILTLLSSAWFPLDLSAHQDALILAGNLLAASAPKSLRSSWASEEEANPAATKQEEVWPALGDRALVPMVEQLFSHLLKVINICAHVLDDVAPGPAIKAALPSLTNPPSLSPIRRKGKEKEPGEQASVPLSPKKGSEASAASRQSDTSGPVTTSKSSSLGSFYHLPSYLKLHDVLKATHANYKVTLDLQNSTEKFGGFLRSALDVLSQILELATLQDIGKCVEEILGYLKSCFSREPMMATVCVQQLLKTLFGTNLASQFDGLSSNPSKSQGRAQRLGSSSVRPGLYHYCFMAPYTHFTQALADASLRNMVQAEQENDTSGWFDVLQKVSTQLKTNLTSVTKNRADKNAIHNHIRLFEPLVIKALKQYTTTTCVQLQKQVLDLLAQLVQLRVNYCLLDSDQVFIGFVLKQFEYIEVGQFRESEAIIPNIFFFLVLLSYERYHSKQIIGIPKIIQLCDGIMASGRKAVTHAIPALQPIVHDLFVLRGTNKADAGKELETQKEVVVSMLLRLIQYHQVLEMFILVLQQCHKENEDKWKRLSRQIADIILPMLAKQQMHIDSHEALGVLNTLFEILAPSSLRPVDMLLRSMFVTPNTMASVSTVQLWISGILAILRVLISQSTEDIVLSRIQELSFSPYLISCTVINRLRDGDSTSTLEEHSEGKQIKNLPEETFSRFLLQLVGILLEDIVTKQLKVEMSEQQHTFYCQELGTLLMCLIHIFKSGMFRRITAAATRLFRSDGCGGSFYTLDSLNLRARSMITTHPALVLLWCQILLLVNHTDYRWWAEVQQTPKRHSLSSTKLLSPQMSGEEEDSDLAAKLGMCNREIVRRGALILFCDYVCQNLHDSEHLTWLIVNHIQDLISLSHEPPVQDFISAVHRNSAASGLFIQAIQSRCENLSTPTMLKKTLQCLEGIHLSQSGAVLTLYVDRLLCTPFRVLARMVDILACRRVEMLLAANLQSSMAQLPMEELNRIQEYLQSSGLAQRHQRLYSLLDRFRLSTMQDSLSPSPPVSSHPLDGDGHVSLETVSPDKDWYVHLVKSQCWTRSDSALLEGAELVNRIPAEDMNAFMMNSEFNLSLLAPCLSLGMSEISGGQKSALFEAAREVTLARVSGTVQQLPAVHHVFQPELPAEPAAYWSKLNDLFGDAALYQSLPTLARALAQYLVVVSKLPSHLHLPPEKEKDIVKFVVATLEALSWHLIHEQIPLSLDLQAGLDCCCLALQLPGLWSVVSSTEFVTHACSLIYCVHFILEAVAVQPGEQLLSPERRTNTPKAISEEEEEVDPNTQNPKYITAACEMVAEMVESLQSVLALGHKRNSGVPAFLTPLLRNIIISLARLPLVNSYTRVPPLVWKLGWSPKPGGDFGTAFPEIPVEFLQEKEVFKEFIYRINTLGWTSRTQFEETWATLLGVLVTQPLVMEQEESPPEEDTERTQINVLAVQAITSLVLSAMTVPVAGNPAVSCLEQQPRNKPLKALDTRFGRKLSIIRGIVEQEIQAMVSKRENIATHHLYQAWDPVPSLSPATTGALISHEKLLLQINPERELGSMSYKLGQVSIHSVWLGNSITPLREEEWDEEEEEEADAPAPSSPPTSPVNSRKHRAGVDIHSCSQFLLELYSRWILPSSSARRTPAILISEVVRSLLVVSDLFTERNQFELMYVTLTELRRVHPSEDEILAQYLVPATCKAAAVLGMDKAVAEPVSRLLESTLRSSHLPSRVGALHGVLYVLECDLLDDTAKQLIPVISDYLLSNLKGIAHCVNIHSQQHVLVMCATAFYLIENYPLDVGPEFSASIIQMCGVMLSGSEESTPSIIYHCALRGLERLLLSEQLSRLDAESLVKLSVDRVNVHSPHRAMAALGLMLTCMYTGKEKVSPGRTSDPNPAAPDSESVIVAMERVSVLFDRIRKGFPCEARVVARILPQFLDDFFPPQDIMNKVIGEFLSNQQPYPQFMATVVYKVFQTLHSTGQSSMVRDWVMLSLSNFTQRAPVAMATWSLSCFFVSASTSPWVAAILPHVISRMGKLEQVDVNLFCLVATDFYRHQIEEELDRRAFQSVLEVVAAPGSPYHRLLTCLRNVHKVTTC
Large screens that a line does not name were inactive. The list is not random: actives were taken first. Their share in the collection is about 3.5%. Rule as the data show it: active = inhibition above about 50%; inactive = the rest.

CCOc1ccc(C=Nc2ccc(S(=O)(=O)Nc3ccccn3)cc2)cc1OCC	none
CCC(C)NC(=O)c1oc(=O)c2ccccc2c1-c1ccc(C)cc1 (stereo unspecified)	none
Cc1ccc(C)c(Cc2c(C)nc3c(C(=O)NC(C)C)cnn3c2C)c1	mHTT-CaM PPI inh 79
Cc1cc(C(=O)N2CCC3(CC2)OCCO3)c2ccccc2n1	none
Cc1ccc(C(=NN(C)C)C(=O)C(F)(F)F)cc1	none (no result: mHTT-CaM PPI inh)
CC(C)c1ccc(C2Nc3ccc4ncccc4c3C3=C2C(=O)CCC3)cc1 (stereo unspecified)	mHTT-CaM PPI inh 65.0
CC(C)CCOc1cccc(OCC(=O)NCC(=O)O)c1	none
CCOC1=NN(c2ccc([N+](=O)[O-])cc2)C(=O)/C1=C/c1ccccc1OCC	none
Cc1cccn2c(=O)c3cc(C(=O)NCc4ccccc4)c(=N)n(CCc4ccccc4)c3nc12	none
O=C(Nc1ccccc1F)C1CCN(c2ncnc3c2nc2n3CCCCC2)CC1	Pf apPOL inh 96
COc1ccc(CCNc2nc(C)cc(C(F)(F)F)n2)cc1OC	none
CCOc1cc(C(c2c(C)[nH][nH]c2=O)c2c(C)[nH][nH]c2=O)ccc1O	none
O=C(c1ccc(Cl)cc1)N1CCCC2(CC(c3cccc(Cl)c3)=CO2)C1 (stereo unspecified)	none
Nc1nnc(SCC(=O)Nc2ccc3c(c2)OCO3)s1	none (no result: mHTT-CaM PPI inh)
COc1ccc(C2C(=C(O)c3ccc(Cl)cc3)C(=O)C(=O)N2C)cc1 (stereo unspecified)	none
COc1ccc(S(=O)(=O)N=C2C=C(C(C)C)C(=O)C=C2C)cc1	none
O=C(NCc1ccc(F)cc1Cl)C1CCCN(c2cn[nH]c(=O)c2)C1 (stereo unspecified)	none
Cc1ccc(NC(=O)CN2CCc3ccccc3C2C(=O)N2CCC(C)CC2)c(C)c1 (stereo unspecified)	none
CC(C)(C)C(=O)N1CCN(Cc2noc(-c3cccc4ccccc34)n2)CC1	none
Cc1cc(C)n(CCNC(=O)c2cc(-c3ccco3)on2)n1	none
COc1ccc(O)c(C(=O)CC(=O)c2ccccc2)c1	mHTT-CaM PPI inh 50
CCCOC(=O)c1ccc(Oc2c(C)oc3cc(OCC#N)ccc3c2=O)cc1	none
CCN(C)c1ccc(/C=C2/C(=O)N(c3cccc(Br)c3)N=C2C)cc1	mHTT-CaM PPI inh 90.0
COc1ccc(S(=O)(=O)N=C2C=C(Nc3ccccc3)C(=O)c3ccccc32)cc1	mHTT-CaM PPI inh 88
O=C(NC1CC1)c1n[nH]c(=O)c2ccccc12	none (no result: Pf apPOL inh)
Clc1cccc(N2CCN(c3ncnc4c3nc3n4CCCC3)CC2)c1	none
Cc1ccc(Cn2nc(C)c(NC(=O)c3noc4c3CCCCC4)c2C)cc1	none
O=C(Nc1ccccc1C(=O)O)c1ccccc1	none
O=C(Nc1c(-c2ccccc2)nc2ccccn12)c1cccnc1	none
CSc1nc2n(n1)C(c1ccc(F)c(Br)c1)C1=C(CC(C)(C)CC1=O)N2 (stereo unspecified)	none
C=Cc1ccc(Cn2cc(S(=O)(=O)N3CCCCCC3)ccc2=O)cc1	none
CCCNC(=O)c1cc2c(n1C)CCN(Cc1cccc(C)c1)C2	none
O=C(Nc1ccc2nc(NC(=O)c3ccc([N+](=O)[O-])cc3)sc2c1)c1ccc([N+](=O)[O-])cc1	none
CCN1c2cc(C)ccc2-n2cccc2C12CCN(C(=O)c1ccccc1OC)CC2	none
Cc1noc(-c2cccs2)c1C(=O)N1CCC(Cc2ccccc2)CC1	mHTT-CaM PPI inh 71
CC(C)c1ccc(NC(=O)C2CC(=O)N(Cc3ccccc3F)C2)cc1 (stereo unspecified)	none
CCCCOc1ccc(-c2csc(N)n2)cc1[N+](=O)[O-]	none
Cc1ccnc(NC(=O)c2cc(I)ccc2Cl)c1	none
CCOc1ccc(NC(=O)c2c(NC(=O)CN3CCN(C)CC3)sc3c2CCC3)cc1	none
COc1ccc(OC)c(Nc2ncc3c(n2)CCN(Cc2ccc(OC)cc2OC)C3)c1	mHTT-CaM PPI inh 91
N#Cc1c(C(F)(F)F)cc(-c2cccs2)nc1SCC(=O)Nc1ccccc1	none
CN(C)c1ccc(N2CCC(C(=O)NCCc3c[nH]c4ccccc34)CC2)nn1	mHTT-CaM PPI inh 96
Cc1ccc(F)cc1NC(=O)c1cc(C(C)C)n2nccc2n1	none
COc1ccc(-c2nn(C)c(=O)c3ccccc23)cc1NC(=O)c1ccccc1	none
CCCOc1cccc(C(=O)Nc2ccc(NC(=O)CC)cc2)c1	none
COc1ccc2[nH]cc(CN3CCC(C(=O)NC(C)c4ccc(F)cc4)CC3)c2c1 (stereo unspecified)	mHTT-CaM PPI inh 68
COc1ccc([N+](=O)[O-])cc1NC(=O)C(c1ccccc1)c1ccccc1	none
COc1ccc(Br)cc1/C=C1/SC(=Nc2ccccc2)NC1=O	none
COc1cccc(CNC(=O)N2CC3CCCN3c3ccccc32)c1 (stereo unspecified)	mHTT-CaM PPI inh 66
O=C(Cn1ccc2ccccc21)N1CCN(c2ccc(-c3ccccn3)nn2)CC1	none
Cc1c(F)cccc1NC(=O)c1cnc(-c2ccc(F)cc2)nc1-c1ccncc1	Pf apPOL inh 77
O=C(CC1CCN(C(=O)c2ccccc2Cl)CC1)NCCc1c[nH]c2ccccc12	mHTT-CaM PPI inh 71
COc1ccc(Cc2[nH]n3c(=O)cc(-c4ccc([N+](=O)[O-])cc4)nc3c2-c2ccccc2)cc1	mHTT-CaM PPI inh 71
CCc1nc(-c2cccnc2N2CCCC(C(=O)NC3CC3)C2)no1 (stereo unspecified)	none
COc1cccc(NC(=O)C2CCc3nc(N4CCN(C(=O)C(C)C)CC4)sc3C2)c1 (stereo unspecified)	none
CCc1ccc(NC(=O)C2CCCN(c3nnc4ccccn34)C2)cc1 (stereo unspecified)	mHTT-CaM PPI inh 56
CC(C)(Oc1ccc(Cl)cc1)C(=O)Nc1nnc(C2CC(=O)N(c3ccccc3)C2)o1 (stereo unspecified)	mHTT-CaM PPI inh 98.1
COCCn1cc2c3c(cccc31)CN(C(=O)c1ccccc1Br)CC2	mHTT-CaM PPI inh 69
CCCn1cc2c3c(cccc31)CN(C(=O)c1cccc(F)c1)CC2	mHTT-CaM PPI inh 66.2
O=C(CSc1ccccn1)Nc1ccc(Br)cc1	none
Cc1cc(Nc2ccc(O)cc2)c2cc(Cl)ccc2n1	none
Cc1nc2c(ccc3nc(NC(=O)c4ccc5c(c4)OCCO5)sc32)s1	mHTT-CaM PPI inh 69
CCCNS(=O)(=O)c1cc2c(cc1C)CCN2C(C)=O	none
Cc1ccc(NC(=O)N2CCCC(CCC(=O)N3CCOCC3)C2)cc1 (stereo unspecified)	none
COC(=O)CNC(=O)N1CCOc2ccc(C)cc21	none
Cc1ccc(-c2c(C#N)c(N)n3c(nc4ccccc43)c2C#N)cc1	none
CC(=O)Nc1ccc(S(=O)(=O)C[N+](=O)[O-])cc1	none (no result: mHTT-CaM PPI inh)
O=C(CSC1CCCC1)N1CCN(c2ccc(-c3ccccn3)nn2)CC1	mHTT-CaM PPI inh 100
CC(C)CNC(=O)C1CCCN(c2ncc(-c3ccccc3)cn2)C1 (stereo unspecified)	none
CC12CC3CC(C)(C1)CC(C(=O)NCc1ccccn1)(C3)C2	none
Cn1ccnc1SCC(=O)N1c2ccccc2Sc2ccc(C(F)(F)F)cc21	mHTT-CaM PPI inh 53
COc1ccc(NC(=O)CN2CCC3(CC2)N=C(c2ccc(C)cc2)C(=O)N3)c(OC)c1	none
CC(Cl)C(=O)Nc1c(-c2ccc(C(F)(F)F)cc2)nc2ccccn12 (stereo unspecified)	mHTT-CaM PPI inh 55
COc1ccc(CN2CCC(O)CC2)cc1C	none
O=C(c1cc(-c2ccncc2)nc2ccccc12)N1CCN(c2cccc(Cl)c2)CC1	mHTT-CaM PPI inh 91.0
Cn1c(=O)c2cc(C(=O)NCc3cc(F)ccc3F)nn2c2ccccc21	none
CC(=O)NC1=NC(=O)/C(=C/c2cn(C(C)=O)nc2-c2ccc(F)cc2)S1	none
COc1ccc(OC)c(NC(=O)c2c(NCc3cccc(OC)c3OC)sc3c2CCC3)c1	mHTT-CaM PPI inh 59.0
